From PubChem BioAssay (NCATS)
Records with an inconclusive call do not appear. Active and inactive are the calls of the source. Calls come from the whole dose curve; as a rule, active = well fitted inhibition curve with a large enough effect; inconclusive = small, poorly fitted or top-dose-only effect; inactive = flat fitted curve, though single readings scatter.

Target: Luciferin 4-monooxygenase (Photinus pyralis) (UniProt P08659)
Experiment: Biochemical firefly luciferase enzyme assay for NPC (AID 624030); note: nearly all actives have a fitted effect of over 70% in size
Details: purified P. pyralis luciferase, luminescence, 5 min; series mostly up to 58.6 µM
From the text: Charcot-Marie-Tooth-Association [CMTA] National Center for Advancing Translational Sciences [NCATS] Charcot-Marie-Tooth (CMT) disease was first characterized by Jean-Martin Charcot and Pierre Marie in France and, independently, by Howard Henry Tooth in England in 1886. CMT is one of the most common inherited neurological diseases, affecting approximately 1 in 2,500 Americans. […] The most prevalent type of CMT is known as CMT1A and caused by a duplication of the PMP22 gene which leads to over-expression of this protein. PMP22 is a glycosylated intrinsic membrane protein accounting for 2-5% of the myelin protein content, and its over-expression results in demyelination and subsequently axonal loss. A pair of cellular transcription-based assays was developed in the S16 rat Schwann cell lines (Hai, M., et al., 2002) stably transfected with orthogonal reporters - firefly luciferase (Fluc) and beta-lactamase (beta-Lac) - whose expression is driven by an intronic regulatory element of the PMP22 gene (Jones, E.A., et al., 2011) to recapitulate endogenous expression of PMP22. A comprehensive library of approved drugs, the NCGC Pharmaceutical Collection (Huang, R., et al., 2011), was screened in the cross-validating platform of the orthogonal reporter assays to identify drug modulators inhibitory towards PMP22 expression. A set of counter-screens was devised to address non-specific activity of the library. An ATP-dependent CellTiter-Glo assay (developed by Promega Corp) was utilized to control cell viability. In addition, biochemical Fluc enzyme assay was performed to assess direct inhibition of the Fluc enzymatic activity. References Hai, M., Muja, N., DeVries, G.H., Quarles, R.H. and Patel, P.I. Comparative analysis of Schwann cell lines as model systems for myelin gene transcription studies. J Neurosci Res, 2002. 69(4): pp 497-508 Huang, R., Southall, N., Wang, Y., Yasgar A., Shinn P., Jadhav, A. , Nguyen, D.-T. and Austin, C.P., The NCGC pharmaceutical collection: a comprehensive resource of clinically approved drugs enabling repurposing and chemical genomics. Sci Transl Med, 2011. 3(80): p. 80ps16.
Compounds were transferred to the plates in 23nl, and one microliter/well luciferase enzyme-buffer solution (10 nM P. pyralis luciferase and 50 mM Tris Acetate final concentrations) was dispensed yielding a final reaction volume of […]. Luciferase luminescence was measured by a ViewLux plate reader within 5 minutes of enzyme-buffer addition. The % activity was determined by normalizing to the average readings of PTC124 (a positive control) relative to DMSO (0% Activity). The concentration-effect curves were then classified based on curve quality (r2), response magnitude and degree of measured activity.

Chain of Luciferin 4-monooxygenase (Photinus pyralis) (P08659 whole entry, looked up): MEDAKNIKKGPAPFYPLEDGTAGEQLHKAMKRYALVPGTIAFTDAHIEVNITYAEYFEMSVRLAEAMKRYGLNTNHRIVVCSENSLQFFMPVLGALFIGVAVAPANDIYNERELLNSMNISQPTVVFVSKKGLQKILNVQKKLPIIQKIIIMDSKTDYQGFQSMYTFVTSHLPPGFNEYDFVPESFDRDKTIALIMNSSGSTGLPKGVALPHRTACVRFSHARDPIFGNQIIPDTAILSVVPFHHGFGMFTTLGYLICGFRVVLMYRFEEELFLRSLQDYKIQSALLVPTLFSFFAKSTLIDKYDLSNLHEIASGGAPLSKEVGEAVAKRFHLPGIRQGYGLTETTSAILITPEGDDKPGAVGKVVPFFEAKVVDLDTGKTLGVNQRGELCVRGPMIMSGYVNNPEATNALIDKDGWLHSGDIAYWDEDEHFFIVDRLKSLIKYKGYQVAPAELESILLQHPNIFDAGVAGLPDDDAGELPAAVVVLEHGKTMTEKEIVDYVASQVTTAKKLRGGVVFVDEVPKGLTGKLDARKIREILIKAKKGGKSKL

Potency, inactive:
CC[C@@]1(O)CC2CN(CCc3c([nH]c4ccccc34)[C@](C(=O)OC)(c3cc4c(cc3OC)N(C)C3[C@@](O)(C(=O)OC)C(OC(C)=O)[C@]5(CC)C=CCN6CC[C@@]43C65)C2)C1 (stereo not given in full), C[C@@H](O)[C@@H]1C(=O)N2C(C(=O)O)=C([C@H]3CCCO3)S[C@H]12, Nc1nc(Cl)nc2c1ncn2[C@@H]1O[C@H](CO)[C@H](O)C1F (stereo not given in full), CCCC[C@H](O)c1ccccc1, C=CCn1c(=O)n(C2OC(CO)C(O)C2O)c2nc(N)[nH]c(=O)c21 (stereo not given), CNC(=O)C(N)CSC(C)C1=C(C)c2cc3[n-]c(cc4nc(cc5[n-]c(cc1n2)c(C)c5CCC(=O)O)C(CCC(=O)O)=C4C)c(C)c3C(C)SCC(N)C(=O)NC.[Fe+2] (stereo not given), CCCSS/C(CCO)=C(/C)N(C=O)Cc1cnc(C)nc1N, CCC(C)C(N)C(=O)O (stereo not given), NCCCCC(N)C(=O)O (stereo not given), C=CCN1CC(C(=O)N(CCCN(C)C)C(=O)NCC)CC2c3cccc4[nH]cc(c34)CC21 (stereo not given), CCCCCCCCCCCC(=O)OCC(O)C1OCC(O)C1O (stereo not given), OCC(CO)NC1C[C@](O)(CO)[C@@H](O)[C@H](O)[C@H]1O (stereo not given in full), CC[C@@]1(O)C[C@H](O[C@H]2C[C@@H](N(C)C)[C@@H](O[C@H]3C[C@@H](O)[C@@H](O[C@H]4CCC(=O)[C@@H](C)O4)[C@@H](C)O3)[C@@H](C)O2)c2c(cc3c(c2O)C(=O)c2c(O)cccc2C3=O)[C@H]1C(=O)OC, OCCN1CC(O)C(O)C(O)C1CO (stereo not given), Cc1ccc(/C=C2/C(=O)C3(C)CCC2C3(C)C)cc1 (stereo not given), CC(=O)OCC(=O)[C@@]1(O)CCC2C3CCC4=CC(=O)C=CC4(C)C3C(O)C[C@]21C (stereo not given in full), COc1cccc(OC)c1C(=O)NC1C(=O)N2C1SC(C)(C)C2C(=O)O (stereo not given), CC[C@@H](C)C(N)C(=O)O (stereo not given in full), CO/N=C(/C(=O)N[C@@H]1C(=O)N2C(C(=O)O)=C(CSC(=O)c3ccco3)CSC12)c1csc(N)n1 (stereo not given in full), CC1OC(OCC2OC(Oc3c(-c4ccc(OCCO)c(OCCO)c4)oc4cc(OCCO)cc(O)c4c3=O)C(O)C(O)C2O)[C@@H](O)C(O)C1O (stereo not given in full), CC[C@H]1OC(=O)[C@H](C)C(=O)[C@H](C)[C@@H](OC2O[C@H](C)C[C@H](N(C)C)[C@@H]2O)[C@@](C)(OC)C[C@@H](C)C(=O)[C@@H](C)C2N(CCCCn3cnc(-c4cccnc4)c3)C(=O)O[C@@]21C (stereo not given in full), C=C(NCc1ccccc1)c1ccccc1O, C/C(=C(/CCOC(=O)C(C)C)SS/C(CCOC(=O)C(C)C)=C(\C)N(C=O)Cc1cnc(C)nc1N)N(C=O)Cc1cnc(C)nc1N, Cc1cc(O)c2c(c1)OC1(C)CCC3C(C)(C)CCCC34COC2C14 (stereo not given), C[N+]12CCCC[C@@H]1CCC(=C(c1cccs1)c1cccs1)C2 (stereo not given in full), CCCCN1CC(O)C(O)C(O)C1CO (stereo not given), CNC1CCc2cc(OC)c(OC)c(OC)c2-c2ccc(OC)c(=O)cc21 (stereo not given), CCCCC(=O)OCC(=O)[C@]1(O)Cc2c(O)c3c(c(O)c2[C@H](OC2CC(NC(=O)C(F)(F)F)C(O)C(C)O2)C1)C(=O)c1c(OC)cccc1C3=O (stereo not given in full), CC(=O)NC1[C@H]([C@H](O)[C@H](O)CO)OC(C(=O)O)=C[C@H]1N=C(N)N (stereo not given in full), O=C(OC[C@@H]1O[C@@](O)(COC(=O)c2cccnc2)[C@H](OC(=O)c2cccnc2)[C@H]1OC(=O)c1cccnc1)c1cccnc1, COc1ccc(S(=O)(=O)N2c3ccc(Cl)cc3[C@](O)(c3ccccc3Cl)[C@@H]2C(=O)N2CCC[C@H]2C(N)=O)cc1OC, CCCCC/C(C=O)=C/c1ccccc1, CCCC(=O)O[C@]1(C(=O)COC(C)=O)CC[C@H]2C3C[C@H](F)C4=CC(=O)C=CC4(C)[C@@]3(F)[C@@H](O)CC21C (stereo not given in full), O=C(O)CC(O)CC(O)/C=C/c1c(C2CC2)nc2ccccc2c1-c1ccc(F)cc1 (stereo not given), CC1(C)C2CC[C@]1(C)[C@@H](O)C2, CO[C@H]1C[C@@H]2CC[C@@H](C)[C@@](O)(O2)C(=O)C(=O)N2CCCC[C@H]2C(=O)O[C@H]([C@H](C)C[C@@H]2CC[C@@H](O)[C@H](OC)C2)CC(=O)[C@H](C)/C=C(\C)[C@@H](O)[C@@H](OC)C(=O)[C@H](C)C[C@H](C)/C=C/C=C/C=C/1C, CO/N=C(/C(=O)N[C@@H]1C(=O)N2C(C(=O)O)=C(C[n+]3ccc(N)n3CCO)CS[C@H]12)c1csc(N)n1, CC1C(=O)C(=O)C=CN1C (stereo not given), NC[C@@H]1O[C@H](OC2[C@@H](CO)O[C@@H](OC3[C@H](O)[C@H](N)C[C@H](N)[C@H]3OC3O[C@H](CO)[C@@H](O)[C@H](O)[C@@H]3N)[C@H]2O)C(N)[C@H](O)[C@@H]1O (stereo not given in full), Cc1ccc(S(=O)(=O)NC(=O)NC(C)Cc2ccccc2)cc1 (stereo not given)
